Targets with a hit are over-represented here; the source holds about 7,900 in all. About 0.6% of all pairs of compound and target were hits.
What was measured:
Experiment in all cases: log2 fold change, soluble protein after heating vs DMSO (PISA); higher = thermal stabilisation; K562 cells, 10 uM, 30 min; active = over 0.2 and 3.5 SD of the protein, either way, in both replicates (recomputed)
[1] = compound: C1=CC=C(C=C1)[C@H](COC2=CC3=C(C=C2)NC(=O)N3)NC(=O)C4=CC=CN(C4=O)CC5=CC(=C(C=C5)F)F
Summary of the method: (§1)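 K562 cells at 2×10^6 cells/mL were treated for 30 min with 10 μM compound, and aliquots were heated for 3 min over 48°C-58°C before pooling. Extraction used PBS with 0.5% NP-40 at 4°C, and soluble protein was the supernatant after 21,000xg for 90 min, measured by TMTpro 16plex LC-MS/MS with channel sums equalised. Thermal stability values, relative to control samples and from duplicates, are log2 fold changes.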

[2] = compound: CC1=C(SC2=C1C(=N[C@H](C3=NN=C(N32)C)CC(=O)N)C4=CC=C(C=C4)Cl)C
Summary of the method: as §1

[3] = compound: CC1=C2C(=CC=C1)N=C(N(C2=O)C3=CC=CC=C3C)CN4C=NC5=C(N=CN=C54)N
Summary of the method: as §1

[4] = compound: Cc1sc2c(c1C)C(c1ccc(Cl)cc1)=N[C@@H](CC(=O)OC(C)(C)C)c1nnc(C)n1-2
Summary of the method: as §1

[5] = compound: c1ccc([C@@H]2C[C@H]2NC2CCNCC2)cc1
Summary of the method: as §1

Measured: log2 fold change

PMM1 (UniProt Q92871)
inactive: [1] -0.031 | [2] -0.001 | [3] 0.091 | [4] 0.004 | [5] -0.006

PEX7 (UniProt O00628)
UniProt O00628, sequence (O00628 whole entry, looked up): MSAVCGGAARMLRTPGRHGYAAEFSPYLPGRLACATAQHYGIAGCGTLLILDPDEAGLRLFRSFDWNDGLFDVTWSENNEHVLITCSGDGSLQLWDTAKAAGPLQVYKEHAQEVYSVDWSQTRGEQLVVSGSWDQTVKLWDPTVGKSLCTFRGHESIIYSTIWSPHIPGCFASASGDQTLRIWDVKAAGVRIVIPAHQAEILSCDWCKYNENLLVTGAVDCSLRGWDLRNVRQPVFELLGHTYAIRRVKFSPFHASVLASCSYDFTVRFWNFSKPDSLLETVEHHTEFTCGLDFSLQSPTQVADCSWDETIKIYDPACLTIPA
inactive: [2] 0.035 | [3] 0.136 | [4] 0.021 | [5] -0.03
active: [1] -0.371

POMP (UniProt Q9Y244)
UniProt Q9Y244, sequence (Q9Y244 whole entry, looked up): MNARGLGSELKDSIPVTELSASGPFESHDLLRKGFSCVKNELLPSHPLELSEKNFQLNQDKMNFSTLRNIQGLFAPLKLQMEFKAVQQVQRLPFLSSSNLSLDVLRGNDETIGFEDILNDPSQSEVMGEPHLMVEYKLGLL
inactive: [1] -0.101 | [2] -0.077 | [3] -0.069 | [4] -0.018 | [5] -0.009

PSMD1 (UniProt Q99460)
UniProt Q99460, sequence (Q99460 whole entry, looked up): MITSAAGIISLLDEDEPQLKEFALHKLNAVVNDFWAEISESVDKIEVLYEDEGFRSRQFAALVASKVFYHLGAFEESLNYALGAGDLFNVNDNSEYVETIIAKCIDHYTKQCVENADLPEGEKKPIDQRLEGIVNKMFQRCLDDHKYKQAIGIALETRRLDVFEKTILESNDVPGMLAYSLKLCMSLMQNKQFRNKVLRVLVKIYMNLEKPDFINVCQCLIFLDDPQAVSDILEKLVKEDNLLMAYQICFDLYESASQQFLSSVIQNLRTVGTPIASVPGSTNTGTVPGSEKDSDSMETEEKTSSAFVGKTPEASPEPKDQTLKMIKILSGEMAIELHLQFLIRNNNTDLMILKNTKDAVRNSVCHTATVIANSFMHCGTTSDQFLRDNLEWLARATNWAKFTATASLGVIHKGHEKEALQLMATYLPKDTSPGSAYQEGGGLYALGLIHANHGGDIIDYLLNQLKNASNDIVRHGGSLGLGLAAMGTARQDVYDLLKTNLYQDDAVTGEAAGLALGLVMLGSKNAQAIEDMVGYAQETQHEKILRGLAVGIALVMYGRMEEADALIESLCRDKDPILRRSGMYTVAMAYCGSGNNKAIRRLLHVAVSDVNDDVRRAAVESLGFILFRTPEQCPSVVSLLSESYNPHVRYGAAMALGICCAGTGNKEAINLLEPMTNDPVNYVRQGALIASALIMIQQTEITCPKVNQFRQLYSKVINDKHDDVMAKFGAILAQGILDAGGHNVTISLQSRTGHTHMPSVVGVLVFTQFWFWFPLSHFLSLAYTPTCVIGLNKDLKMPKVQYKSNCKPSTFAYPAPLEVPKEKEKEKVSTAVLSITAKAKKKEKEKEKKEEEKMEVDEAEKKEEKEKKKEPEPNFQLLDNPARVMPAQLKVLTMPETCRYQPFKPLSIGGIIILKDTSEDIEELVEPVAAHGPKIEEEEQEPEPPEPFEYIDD
inactive: [1] 0.017 | [2] -0.087 | [3] -0.058 | [4] -0.017 | [5] 0

PRKACB isoform 2 (UniProt P22694)
inactive: [1] -0.06 | [2] 0.021 | [3] 0.032 | [4] -0.038 | [5] 0.003

PSMD2 (UniProt Q13200)
inactive: [1] 0.026 | [2] -0.097 | [3] -0.059 | [4] 0.008 | [5] 0.016

PSD3 (UniProt Q9NYI0)
inactive: [2] 0.045 | [3] 0.052 | [5] -0.028

PARP16 isoform 3 (UniProt Q8N5Y8)
inactive: [1] -0.019 | [2] -0.019 | [3] 0.012 | [4] -0.041 | [5] 0.001

PCBP2 (UniProt F8VZX2)
inactive: [1] -0.1 | [2] -0.107 | [5] 0.019

PTP4A3 (UniProt O75365)
inactive: [1] 0.037 | [3] 0.391

POGZ (UniProt Q7Z3K3)
UniProt Q7Z3K3, sequence (Q7Z3K3 whole entry, looked up): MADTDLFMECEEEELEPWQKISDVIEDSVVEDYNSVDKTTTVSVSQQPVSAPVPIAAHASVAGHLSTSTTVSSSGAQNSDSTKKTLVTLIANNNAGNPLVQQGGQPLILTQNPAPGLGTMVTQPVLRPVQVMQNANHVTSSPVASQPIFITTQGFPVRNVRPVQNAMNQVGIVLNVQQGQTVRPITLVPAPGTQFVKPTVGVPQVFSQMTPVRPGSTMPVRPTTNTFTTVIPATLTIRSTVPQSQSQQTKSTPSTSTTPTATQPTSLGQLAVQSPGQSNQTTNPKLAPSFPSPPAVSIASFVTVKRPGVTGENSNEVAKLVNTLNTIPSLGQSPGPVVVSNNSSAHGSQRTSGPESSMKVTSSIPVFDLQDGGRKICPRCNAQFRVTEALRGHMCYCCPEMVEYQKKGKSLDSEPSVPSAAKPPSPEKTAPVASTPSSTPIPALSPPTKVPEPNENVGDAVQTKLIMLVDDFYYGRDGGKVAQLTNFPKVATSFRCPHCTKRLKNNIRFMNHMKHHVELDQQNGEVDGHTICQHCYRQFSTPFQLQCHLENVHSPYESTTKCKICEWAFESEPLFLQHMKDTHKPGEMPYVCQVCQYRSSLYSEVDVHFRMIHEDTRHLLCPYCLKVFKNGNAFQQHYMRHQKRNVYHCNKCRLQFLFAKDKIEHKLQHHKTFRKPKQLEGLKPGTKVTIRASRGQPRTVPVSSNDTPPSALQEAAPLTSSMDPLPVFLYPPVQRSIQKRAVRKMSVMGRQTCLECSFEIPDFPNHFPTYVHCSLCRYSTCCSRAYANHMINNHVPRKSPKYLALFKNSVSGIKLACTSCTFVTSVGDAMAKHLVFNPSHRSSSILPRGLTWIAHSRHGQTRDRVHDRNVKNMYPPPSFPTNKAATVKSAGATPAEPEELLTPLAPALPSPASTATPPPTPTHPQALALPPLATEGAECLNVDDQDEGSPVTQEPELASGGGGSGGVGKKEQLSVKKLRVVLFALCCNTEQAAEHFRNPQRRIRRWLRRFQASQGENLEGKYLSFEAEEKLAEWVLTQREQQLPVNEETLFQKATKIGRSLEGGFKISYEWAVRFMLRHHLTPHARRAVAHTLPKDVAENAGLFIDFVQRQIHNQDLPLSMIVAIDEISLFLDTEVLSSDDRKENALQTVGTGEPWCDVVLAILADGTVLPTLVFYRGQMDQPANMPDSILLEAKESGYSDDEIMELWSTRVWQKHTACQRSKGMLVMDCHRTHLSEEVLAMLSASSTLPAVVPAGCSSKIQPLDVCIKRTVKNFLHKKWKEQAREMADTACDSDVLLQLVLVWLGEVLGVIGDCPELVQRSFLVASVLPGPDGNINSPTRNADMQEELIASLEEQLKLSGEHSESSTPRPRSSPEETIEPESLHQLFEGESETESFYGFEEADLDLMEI
inactive: [2] 0.056 | [3] 0.099 | [4] 0.025 | [5] -0.032

POLB (UniProt P06746)
inactive: [2] 0.053 | [4] -0.107 | [5] -0.006

PSMA3 (UniProt H0YJ03)
inactive: [2] 0.193 | [3] 0.119 | [4] 0.048 | [5] 0.034

PHC3 isoform 7 (UniProt Q8NDX5)
UniProt Q8NDX5, sequence (Q8NDX5 whole entry, looked up): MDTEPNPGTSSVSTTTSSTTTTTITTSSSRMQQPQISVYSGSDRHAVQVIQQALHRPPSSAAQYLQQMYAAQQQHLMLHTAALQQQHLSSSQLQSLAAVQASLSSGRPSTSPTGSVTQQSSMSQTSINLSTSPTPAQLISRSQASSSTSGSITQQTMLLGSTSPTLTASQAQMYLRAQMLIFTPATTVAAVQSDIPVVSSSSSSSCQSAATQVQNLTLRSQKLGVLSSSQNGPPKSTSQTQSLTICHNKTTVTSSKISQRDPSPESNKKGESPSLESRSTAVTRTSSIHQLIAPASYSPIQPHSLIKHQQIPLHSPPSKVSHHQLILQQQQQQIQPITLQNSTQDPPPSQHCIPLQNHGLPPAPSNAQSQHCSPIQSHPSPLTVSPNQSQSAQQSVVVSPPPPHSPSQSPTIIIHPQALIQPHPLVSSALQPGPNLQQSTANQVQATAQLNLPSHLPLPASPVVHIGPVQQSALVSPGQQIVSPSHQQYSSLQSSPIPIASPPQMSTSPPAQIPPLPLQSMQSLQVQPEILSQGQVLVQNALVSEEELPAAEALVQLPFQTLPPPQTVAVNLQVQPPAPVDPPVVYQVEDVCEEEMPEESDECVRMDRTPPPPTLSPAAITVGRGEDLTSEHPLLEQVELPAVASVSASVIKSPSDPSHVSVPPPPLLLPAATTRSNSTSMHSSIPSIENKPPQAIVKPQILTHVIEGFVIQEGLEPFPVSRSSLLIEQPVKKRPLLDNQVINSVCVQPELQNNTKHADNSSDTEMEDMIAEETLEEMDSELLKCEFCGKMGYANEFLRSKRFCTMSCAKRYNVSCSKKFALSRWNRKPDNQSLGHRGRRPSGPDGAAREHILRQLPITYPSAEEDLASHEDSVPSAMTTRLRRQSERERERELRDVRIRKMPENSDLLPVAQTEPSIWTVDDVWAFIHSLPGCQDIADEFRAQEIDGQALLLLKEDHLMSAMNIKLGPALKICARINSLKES
inactive: [1] -0.023 | [2] -0.025 | [5] -0.075

PLCG1 isoform 2 (UniProt P19174)
inactive: [1] -0.059 | [2] 0.038 | [3] 0.033 | [4] 0.063 | [5] -0.028

PSMD8 (UniProt K7ERW6)
inactive: [3] 0.2 | [4] 0.03

PSMC1 (UniProt G3V4X1)
inactive: [2] -0.021 | [5] 0.112

PTP4A2 (UniProt Q12974)
inactive: [1] -0.021 | [2] 0.028 | [3] 0.056 | [4] 0.052 | [5] -0.029

PCGF2 (UniProt P35227)
inactive: [1] -0.046 | [2] 0.133 | [3] -0.015 | [4] 0.002 | [5] -0.05

PUM1 (UniProt Q14671)
inactive: [2] 0.116 | [4] 0.059 | [5] -0.094

PKM isoform 2 (UniProt P14618)
inactive: [1] 0.063 | [3] -0.057 | [4] -0.046

PSMD8 (UniProt K7EK21)
inactive: [2] -0.11 | [5] 0.188

PSMC2 (UniProt P35998)
UniProt P35998, sequence (P35998 whole entry, looked up): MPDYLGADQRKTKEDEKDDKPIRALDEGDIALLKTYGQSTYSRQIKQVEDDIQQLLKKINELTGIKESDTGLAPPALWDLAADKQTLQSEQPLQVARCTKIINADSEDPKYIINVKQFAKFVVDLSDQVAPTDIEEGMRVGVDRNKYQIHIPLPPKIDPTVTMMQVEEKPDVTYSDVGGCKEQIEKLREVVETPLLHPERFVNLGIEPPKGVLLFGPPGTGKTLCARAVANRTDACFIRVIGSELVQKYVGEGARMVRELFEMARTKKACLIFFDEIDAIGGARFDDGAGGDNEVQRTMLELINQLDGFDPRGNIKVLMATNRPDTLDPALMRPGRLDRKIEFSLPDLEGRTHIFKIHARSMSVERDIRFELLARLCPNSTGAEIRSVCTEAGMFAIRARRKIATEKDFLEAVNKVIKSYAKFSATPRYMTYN
inactive: [1] 0.031 | [2] -0.085 | [3] -0.092 | [4] 0.002 | [5] 0.001

PDPK1 (UniProt O15530)
inactive: [2] 0.065 | [3] 0.014 | [4] -0.038 | [5] -0.018

PNN (UniProt Q9H307)
UniProt Q9H307, sequence (Q9H307 whole entry, looked up): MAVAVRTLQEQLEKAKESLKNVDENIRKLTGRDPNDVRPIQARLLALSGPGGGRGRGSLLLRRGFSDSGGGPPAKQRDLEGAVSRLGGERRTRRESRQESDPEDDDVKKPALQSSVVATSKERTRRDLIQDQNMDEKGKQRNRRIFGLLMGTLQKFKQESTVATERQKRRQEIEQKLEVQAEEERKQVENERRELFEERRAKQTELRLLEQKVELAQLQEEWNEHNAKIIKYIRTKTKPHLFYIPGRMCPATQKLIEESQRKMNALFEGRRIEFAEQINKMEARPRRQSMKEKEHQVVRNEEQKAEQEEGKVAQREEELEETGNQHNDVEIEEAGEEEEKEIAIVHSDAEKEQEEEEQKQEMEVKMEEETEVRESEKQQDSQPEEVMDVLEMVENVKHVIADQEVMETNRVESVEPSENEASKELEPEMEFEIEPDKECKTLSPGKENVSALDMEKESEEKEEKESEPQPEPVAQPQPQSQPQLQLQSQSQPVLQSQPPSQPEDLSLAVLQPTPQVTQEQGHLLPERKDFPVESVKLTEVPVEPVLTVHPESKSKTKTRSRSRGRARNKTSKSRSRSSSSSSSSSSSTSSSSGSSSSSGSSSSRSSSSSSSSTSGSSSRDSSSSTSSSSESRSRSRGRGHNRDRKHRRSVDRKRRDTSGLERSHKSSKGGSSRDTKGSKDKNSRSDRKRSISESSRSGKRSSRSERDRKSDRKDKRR
inactive: [1] 0.084 | [2] 0.021 | [5] 0.012

PSMA3 (UniProt G3V4X5)
inactive: [1] -0.073 | [3] 0.147

PCNX1 (UniProt Q96RV3)
inactive: [1] 0.064 | [3] 0.103 | [4] -0.122

PHKA1 (UniProt P46020)
inactive: [1] 0.028 | [2] -0.078 | [4] 0.103 | [5] 0.011

PIAS4 (UniProt Q8N2W9)
inactive: [4] 0.129
